PubChem BioAssay (NCATS)
Several values for one entry are separate records, joined by “and”; a condition that tells them apart may be missing. Equal values may be shown once. Records with an inconclusive call do not appear. Entries that show only a call come without a potency. Activity calls are given as the source filed them. Unless noted, calls come from the whole dose curve; as a rule, active = well fitted curve in the direction sought with a large enough effect; inconclusive = small, poorly fitted or top-dose-only effect, or another doubt; inactive = no such curve, though single readings can be large; an effect the other way counts as inactive or inconclusive.

Assays:
[1] = Cell Viability - Jurkat (AID 426;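 active = dose-dependent loss of cell ATP signal giving a full or clear fitted curve, ranked by lower potency value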;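 note: potency is the fitted concentration of half-maximal effect; cells exposed to compound for 40 hours at 37 °C before ATP read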); settings: qHTS
In short: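 Seed 5000 Jurkat E6-1 cells/well; add compound; incubate 40 hr at 37 °C; add CellTiter-Glo; wait 20 min at room temperature; read luminescence. Fit concentration-response with Hill equation for AC50.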

[2] = Cell Viability - Hek293 (AID 427;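 active = compounds whose dose-response curve shows a full or clear partial loss of cell viability, called from curve shape rather than a numeric limit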;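 note: potency is the fitted concentration of half-maximal effect; cells exposed to compound for 40 hours at 37 °C before reading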); settings: qHTS
In short: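 qHTS, human embryonic kidney (adenovirus-transformed) cells; 40 hr cpd, 37 °C; CellTiter-Glo ATP luminescence. Norm: DMSO = 0, 100 uM tamoxifen = 100% inhibition. Hill-fit AC50.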

[3] = Cell Viability - HUV-EC-C (AID 542); settings: HUV-EC-C endothelial cell viability, qHTS; series mostly up to 92.2 µM;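 note: cells exposed to compound for 40 hours; nearly all actives have a fitted effect of over 35% in size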
In short: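 Decrease in cellular ATP, quantified by luciferase luminescence, reflects toxicity in normal human vascular endothelial HUV-EC-C cells given compound for 40 hr in complete culture medium. Values are AC50s from concentration-response curves.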

[4] = Cell Viability - H-4-II-E (AID 543); settings: H-4-II-E rat hepatoma viability; series mostly up to 92.2 µM;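 note: cells exposed to compound for 40 hours; nearly all actives have a fitted effect of over 35% in size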
In short: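 Here, cytotoxicity is measured in the rat hepatoma line H-4-II-E as loss of intracellular ATP after 40 hr compound treatment, detected by luciferase luminescence.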

[5] = Cell Viability - SH-SY5Y (AID 544); settings: SH-SY5Y neuroblastoma cell viability; series mostly up to 92.2 µM;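 note: cells exposed to compound for 40 hours; nearly all actives have a fitted effect of over 55% in size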
In short: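 Cytotoxicity is scored as a concentration-dependent fall in intracellular ATP in human SH-SY5Y cells treated 40 hr in complete culture medium. Potency is expressed as AC50 from a Hill equation fit.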

[6] = Cellular Toxicity (caspase-3) SHSY5Y (AID 657); settings: SH-SY5Y caspase-3 activation, DMSO zero, 10 µM staurosporine = 100%; series mostly up to 91.7 µM;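 note: cells exposed to compound for 16 hours at 37 °C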
In short: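 Luminescent caspase-3/7 readout (aminoluciferin release) in SH-SY5Y cells after 16 h compound exposure in complete medium. Activity scaled between DMSO basal and 10 uM staurosporine as 100%; concentration-response fitted to Hill equation for AC50.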

[7] = Cellular Toxicity (caspase-3) SK-N-SH (AID 661); settings: SK-N-SH caspase-3 activation, qHTS, DMSO as zero, staurosporine as full; series mostly up to 91.7 µM
In short: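 Caspase 3/7 activation is measured as a luminescence increase from aminoluciferin released by substrate cleavage in SK-N-SH cells after 16 hr compound treatment; values are AC50 from concentration-response curves.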

[8] = Cellular Toxicity (caspase-3) H-4-II-E (AID 663); settings: H-4-II-E rat hepatoma; Potency: caspase-3 activation; series mostly up to 92.2 µM;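 note: cells exposed to compound for 16 hr before readout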
In short: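 Apoptosis induction is scored as increased luminescence from caspase 3/7 substrate cleavage in rat hepatoma H-4-II-E cells exposed to compound for 16 hr. Activity is scaled between DMSO and 100 uM tamoxifen.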

[9] = Cellular Toxicity (caspase-3) N2a (AID 665); settings: N2a cells, luminescence, normalized: DMSO 0%, 10 µM staurosporine 100%; series mostly up to 92.2 µM;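 note: compound exposure lasted 16 h at 37 °C before readout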
In short: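 Plated mouse neuroblastoma N2a cells received titrated compounds for 16 h in complete medium. Caspase activity was then detected with a peptide-aminoluciferin luminescent reagent.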

[10] = Cellular Toxicity (caspase-3) NIH 3T3 (AID 666); settings: NIH 3T3 caspase-3 activation, apoptosis/toxicity, 0% DMSO, 100% is 100 µM tamoxifen; series mostly up to 92.2 µM;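 note: caspase signal read after 16 h compound exposure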
In short: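 Concentration-response qHTS in NIH 3T3 mouse fibroblasts scores caspase-3/7 activation as rising luminescence after 16 hr compound exposure. Signals are scaled between DMSO-only and 100 uM tamoxifen.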

[11] = Cell Viability - LYMP1-002 - Assay at 16 hr (AID 948); settings: LYMP1-002 lymphoblastoid cell viability; series mostly up to 92.2 µM
In short: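 LYMP1-002 human lymphoblastoid cells, 2500/well; 5 hr 37 C; cpd 16 hr 37 C; CellTiter-Glo 30 min RT; luminescence (ATP). Concentration-response, Hill-fit AC50. Pos ctrl tetraoctylammonium bromide.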

[12] = MultiTox-Fluor Cytotoxicity Assay - LYMP1-002 - Live Cells (AID 955); settings: LYMP1-002 lymphoblastoid live-cell protease fluorescence viability; series mostly up to 46.1 µM
In short: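 Cytotoxicity in the human lymphoblastoid line LYMP1-002 is measured as loss of live-cell protease activity after 16 h treatment in complete culture medium. AC50 is derived from Hill-equation fits of qHTS concentration-response data.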

[13] = MultiTox-Fluor Cytotoxicity Assay - LYMP1-003 - Dead Cells (AID 961); settings: LYMP1-003 lymphoblastoid cells, dead-cell protease fluorescence; series mostly up to 92.2 µM;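 note: cells exposed to compound for 16 h at 37 °C; nearly all actives have a fitted effect of over 70% in size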
In short: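 LYMP1-003 lymphoblastoid, 2500 cells/well, 5 hr settle then 16 hr cpd at 37 C; MultiTox-Fluor reagent 60 min RT; Ex/Em 485/520 dead-cell signal; norm. DMSO = 0%, 15 uM tetraoctylammonium bromide = 100%; Hill AC50.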

[14] = Cell Viability - LYMP2-003 (AID 965); settings: LYMP2-003 lymphoblastoid cell viability; series mostly up to 92.2 µM;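 note: cells exposed to compounds for 24 h before reading; nearly all actives have a fitted effect of over 50% in size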
In short: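 CellTiter-Glo luminescence (cellular ATP) after 24 h compound exposure at 37 C in complete medium; 2500 cells/well, 5 h settling beforehand. Concentration-response fitted to standard Hill equation for AC50. Tetraoctylammonium bromide served as positive control.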

[15] = Cell Viability - LYMP2-018 (AID 985); settings: LYMP2-018 lymphoblastoid cells, viability (qHTS); series mostly up to 92.2 µM;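 note: compound exposure lasted 24 hr at 37 °C; nearly all actives have a fitted effect of over 50% in size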
In short: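 Acute cytotoxicity is scored as a concentration-dependent drop in intracellular ATP after 24 hr exposure of the lymphoblastoid line in complete culture medium, measured by luciferase luminescence. Potency is expressed as AC50 from Hill modelling.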

[16] = Cell Viability - LYMP2-020 (AID 986); settings: series mostly up to 92.2 µM; note: nearly all actives have a fitted effect of over 55% in size
In short: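 Acute cytotoxicity in a human lymphoblastoid line is scored as a concentration-dependent fall in cellular ATP after 24 hr at 37 C in complete medium. The positive control is tetraoctylammonium bromide, and potency is given as Hill-fit AC50.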

[17] = Cell Viability - LYMP2-022 (AID 987); settings: LYMP2-022 lymphoblastoid cell viability; series mostly up to 92.2 µM;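 note: cells exposed to compound for 24 hr; nearly all actives have a fitted effect of over 55% in size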
In short: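 Acute toxicity in a human lymphoblastoid line is scored as decreased intracellular ATP after 24 hr compound treatment at 37 C. ATP is measured by CellTiter-Glo luminescence; curves are fitted with the Hill equation to give AC50.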

[18] = Cell Viability - LYMP2-024 (AID 988); settings: LYMP2-024 lymphoblastoid cell viability; series mostly up to 92.2 µM;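 note: cells exposed to compound for 24 hr at 37 °C; nearly all actives have a fitted effect of over 60% in size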
In short: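 Acute toxicity is measured as concentration-dependent loss of intracellular ATP in a human lymphoblastoid line treated 24 hours at 37 C. Luciferase luminescence quantifies ATP; AC50 values come from standard Hill-equation modelling.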

[19] = qHTS assay for small molecule antagonists of retinoid X receptor alpha signaling (AID 588546); settings: HEK293T RXRa-UAS-bla, beta-lactamase ratio, antagonist mode; measured here: W530 green channel, cytotoxicity proxy;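 note: cells stimulated with 9-cis-retinoic acid as agonist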
In short: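 Beta-lactamase reporter inhibition, read as CCF4 fluorescence ratio (ex 405, em 460/530 nm) after 2 h at RT. HEK293T UAS-bla cells, 2500/well, were stimulated with 9-cis-RA at 500 or 100 nM final alongside test compound for 18 h at 37 C.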

[20] = qHTS assay for cell viability of HEK293 cells (AID 743288); settings: ATP luminescence (CellTiter-Glo), 18 h; max response: stronger effect = lower value; note: nearly all actives have a fitted effect of over 50% in size
In short: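 Environmental chemicals tested in qHTS format against parental HEK293 cells; 18 h treatment, 37 C; read-out ATP luminescence (CellTiter-Glo), 30 min RT development.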

CCCCCCCCO
Potency [1]: > 92 µM (inactive) | Potency [2]: > 92 µM (inactive) | outcome [3]: inactive | Potency [4]: inactive | Potency [5]: inactive | outcome [6]: inactive | outcome [7]: inactive | Potency [8]: inactive | outcome [9]: inactive | outcome [10]: inactive | Potency [11]: inactive | Potency [12]: inactive | Potency [13]: inactive | Potency [14]: inactive | Potency [15]: inactive | Potency [16]: inactive | Potency [17]: inactive | Potency [18]: inactive | max response [19]: -5.18% and -18.2% and -19.2% | max response [20]: 3.94% (inactive) and -5.81% (inactive) and -6.7% (inactive)

COCC(=O)O
Potency [1]: > 92 µM (inactive) | Potency [2]: > 92 µM (inactive) | outcome [3]: inactive | Potency [4]: inactive | Potency [5]: inactive | outcome [6]: inactive | outcome [7]: inactive | Potency [8]: inactive | outcome [9]: inactive | outcome [10]: inactive | Potency [11]: inactive | Potency [12]: inactive | Potency [13]: inactive | Potency [14]: inactive | Potency [15]: inactive | Potency [16]: inactive | Potency [17]: inactive | Potency [18]: inactive | max response [19]: 10.5% and -3.07% | max response [20]: -1.06% (inactive) and 2.91% (inactive)

Nc1ccc(Cl)cc1Cl
Potency [1]: > 92 µM (inactive) | Potency [2]: > 92 µM (inactive) | outcome [3]: inactive | Potency [4]: inactive | Potency [5]: inactive | outcome [6]: inactive | outcome [7]: inactive | Potency [8]: inactive | outcome [9]: inactive | outcome [10]: inactive | Potency [11]: inactive | Potency [12]: inactive | Potency [13]: inactive | Potency [14]: inactive | Potency [15]: inactive | Potency [16]: inactive | Potency [17]: inactive | Potency [18]: inactive | max response [19]: 2.24% and -0.667% | max response [20]: 1.15% (inactive) and -5.99% (inactive)

Cc1cccc([N+](=O)[O-])c1C
Potency [1]: > 92 µM (inactive) | Potency [2]: > 92 µM (inactive) | outcome [3]: inactive | Potency [4]: inactive | Potency [5]: inactive | outcome [6]: inactive | outcome [7]: inactive | Potency [8]: inactive | outcome [9]: inactive | outcome [10]: inactive | Potency [11]: inactive | Potency [12]: inactive | Potency [13]: inactive | Potency [14]: inactive | Potency [15]: inactive | Potency [16]: inactive | Potency [17]: inactive | Potency [18]: inactive | max response [19]: -3.46% and -5.25% | max response [20]: -3.29% (inactive) and 4.27% (inactive)

CC(=O)OC/C=C(\C)CCC=C(C)C
Potency [1]: > 92 µM (inactive) | Potency [2]: > 92 µM (inactive) | outcome [3]: inactive | Potency [4]: inactive | Potency [5]: inactive | outcome [6]: inactive | outcome [7]: inactive | Potency [8]: inactive | outcome [9]: inactive | outcome [10]: inactive | Potency [11]: inactive | Potency [12]: inactive | Potency [13]: inactive | Potency [14]: inactive | Potency [15]: inactive | Potency [16]: inactive | Potency [17]: inactive | Potency [18]: inactive | max response [19]: -3.71% and -6.77% | max response [20]: -10.3% (inactive) and 5.2% (inactive)

CCO
Potency [1]: > 92 µM (inactive) | Potency [2]: > 92 µM (inactive) | outcome [3]: inactive | Potency [4]: inactive | Potency [5]: inactive | outcome [6]: inactive | outcome [7]: inactive | Potency [8]: inactive | outcome [9]: inactive | outcome [10]: inactive | Potency [11]: inactive | Potency [12]: inactive | Potency [13]: inactive | Potency [14]: inactive | Potency [15]: inactive | Potency [16]: inactive | Potency [17]: inactive | Potency [18]: inactive | max response [19]: -7.92% | max response [20]: 8.81% (inactive)
